# Test results as given in PubChem BioAssay.
# Active and inactive are the calls of the source.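 How the source made its calls, unless noted: active means fluorescence slope after compound addition differing from the mean of all screened samples at 99.7% confidence, in either direction; inactive means the rest.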
# Columns and labels:
# [1] = inhibitors of TNFa-induced NFkB p65 translocation, primary screen, imaging, HUVEC, MLSMR starter and 10KST1 sets (AID 438;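 active means inhibition above 20% together with a positive visual image hit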;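 further: compound added about 3h40 before a 20 min TNFalpha stimulation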;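 on inhibition: signal is the nuclear over cytoplasmic p65 intensity ratio per well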); conditions: HUVEC TNFa-induced p65 nuclear translocation; cell count: measured here: nuclei count (cytotoxicity indicator), at 2.08 µM; inhibition: at 2 µM, stronger effect = higher value, 0% TNFa-plus-vehicle, 100% no-TNFa wells
# [2] = reduction of polyQ htt aggregates in cells – imaging, exon1htt(103Q)mCFP cells, high-content imaging, primary screen (AID 483;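 active means visual image review flags a hit and inhibition of aggregation exceeds 20%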;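 further: compound exposure lasted 3 days before fixation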;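 on nuclei count: percent of the per-plate median nuclei count of sample wells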); conditions: exon1htt(103Q)mCFP cell line, aggregate imaging, at 2 µM; inhibition of aggregation: stronger effect = higher value; nuclei count: measured here: cell count, toxicity
# [3] = endothelial E-selectin expression blockers – imaging, HUVEC, immunofluorescence, MLSMR starter and 10KST1 sets, primary screen (AID 487;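 active means visually confirmed hit in the image check and inhibition above 20%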;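 on inhibition: signal is fraction of cell area covered by stained E-selectin grains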;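 on nuclei count: 100% = median nuclei count of all wells on the same plate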); conditions: HUVEC TNFalpha-induced E-selectin immunofluorescence imaging, at 2 µM; inhibition: stronger effect = higher value; nuclei count: measured here: cell number, toxicity
# [4] = target: Voltage-gated potassium channel subunit beta-2 (Rattus norvegicus) (UniProt P62483); assay: inhibitors of rat Kvbeta2 reductase activity – biochemical, NADPH fluorescence, primary screen (AID 622;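 active means fluorescence slope higher than the sample average by over 3 SD, cut at about -0.22 in these data, passing the limit was not always enough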;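 further: slope of raw intensity against log time taken from 70 to 1610 s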); conditions: recombinant KvBeta, 4-cyanobenzaldehyde reduction, at 10 µM, stronger effect = higher value
# [5] = target: Voltage-gated potassium channel subunit beta-2 (Rattus norvegicus) (UniProt P62483); assay: enhancers of rat Kvbeta2 NADPH turnover – biochemical, NADPH fluorescence, primary screen (AID 623;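 active means NADPH fluorescence slope more negative than the mean of all samples by about 3 SD, 99.7% confidence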;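 further: fluorescence intensity change per second fitted from 20 to 320 s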); conditions: Recombinant KvBeta, NADPH fluorescence decrease slope, 10 min; at 10 µM; stronger effect = lower value
# [6] = target: Alpha-2C adrenergic receptor (Homo sapiens) (UniProt P18825); assay: compounds altering alpha2C-coupled GIRK flux – cell-based, HEK293 alpha2C/GIRK1/2, thallium flux, primary screen (AID 624); conditions: thallium flux BTC fluorescence, at 10 µM, actives lie on both sides;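 further: slope of fluorescence ratio to pre-addition baseline per second over 15 to 24 s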
# [7] = blockers of RIG-like receptor reporter activation – cell-based, Sendai virus stimulus, luciferase, 10K MLSCN set, TLR/RLR signaling modifier project, primary screen (AID 602276;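 active means inhibition at or above 50% at 10 µM; inactive means inhibition below 50%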;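 further: firefly luciferase from ISG56 promoter only with Renilla not read in this screen; 0% = Sendai virus plus DMSO and 100% = medium plus DMSO without virus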); conditions: HEK293 RL24 IRF3 luciferase reporter, at 10 µM, stronger effect = higher value
# [8] = TLR3 IRF3 reporter activation blockers – cell-based, poly I:C stimulus, luciferase, 10K MLSCN set, primary screen (AID 602277;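 active means inhibition of the reporter signal at or above 50%; inactive means inhibition below 50%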); conditions: HEK293-TLR3 RL24 IRF3 luciferase reporter, at 10 µM, stronger effect = higher value
# Chain of Alpha-2C adrenergic receptor (Homo sapiens) (P18825 whole entry, looked up): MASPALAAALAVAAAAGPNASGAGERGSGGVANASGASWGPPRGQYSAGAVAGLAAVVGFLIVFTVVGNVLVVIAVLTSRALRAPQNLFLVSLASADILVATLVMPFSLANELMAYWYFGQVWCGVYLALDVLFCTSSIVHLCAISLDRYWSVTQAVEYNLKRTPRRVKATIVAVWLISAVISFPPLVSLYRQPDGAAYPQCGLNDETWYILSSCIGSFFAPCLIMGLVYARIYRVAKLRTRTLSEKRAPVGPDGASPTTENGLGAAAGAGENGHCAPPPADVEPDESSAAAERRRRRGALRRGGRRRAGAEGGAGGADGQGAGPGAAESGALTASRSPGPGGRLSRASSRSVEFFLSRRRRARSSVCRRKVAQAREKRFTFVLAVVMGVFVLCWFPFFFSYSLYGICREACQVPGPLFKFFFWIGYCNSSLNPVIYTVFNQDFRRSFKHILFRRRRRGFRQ
# Chain of Voltage-gated potassium channel subunit beta-2 (Rattus norvegicus) (P62483 whole entry, looked up): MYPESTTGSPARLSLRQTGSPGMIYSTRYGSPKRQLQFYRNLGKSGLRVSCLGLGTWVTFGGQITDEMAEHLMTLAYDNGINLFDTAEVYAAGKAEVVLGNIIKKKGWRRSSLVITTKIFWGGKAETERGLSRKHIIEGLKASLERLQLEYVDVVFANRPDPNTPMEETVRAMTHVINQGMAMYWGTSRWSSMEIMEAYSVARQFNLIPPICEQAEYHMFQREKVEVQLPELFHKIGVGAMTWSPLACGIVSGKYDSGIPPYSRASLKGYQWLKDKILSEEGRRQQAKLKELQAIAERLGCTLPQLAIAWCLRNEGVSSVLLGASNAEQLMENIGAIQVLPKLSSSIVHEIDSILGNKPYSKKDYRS
SMILES,cell count [1],inhibition [1],inhibition of aggregation [2],nuclei count [2],inhibition [3],nuclei count [3],fluorescence slope [4],NADPH fluorescence slope [5],slope [6],inhibition [7],inhibition [8]
CCCCCCc1ccc(-c2ncc(N)cn2)cc1,478,3.5% (inactive),26.5% (inactive),110%,-42.4% (inactive),109%,-0.509 (inactive),6.3e-06 (inactive),0.00484 (inactive),-9.96% (inactive),-78.9% (inactive)
COc1ccc(C(=O)Nc2nc(C)c(C(=O)N(C)C)s2)cc1OC,435,2.8% (inactive),5.4% (inactive),102%,-16.9% (inactive),91.8%,-0.461 (inactive),2.3e-06 (inactive),0.00371 (inactive),-7.68% (inactive),-30.5% (inactive)
C=C(C)COc1ccc(-c2n[nH]c(C)c2-c2ccccc2)c(O)c1,456,-8% (inactive),3.7% (inactive),99.2%,0.8% (inactive),81.8%,-0.46 (inactive),-3.2e-05 (inactive),0.00246 (inactive),-6.65% (inactive),11.2% (inactive)
CCC(CC)n1[nH]c(=O)c2c(C)cc(C)nc21,368,0.2% (inactive),0.4% (inactive),106%,13.4% (inactive),106%,-0.299 (inactive),-6.9e-05 (inactive),0.00499 (inactive),6.59% (inactive),13.6% (inactive)
Cn1cccc1Cc1nnc(SCC(=O)N2CCOCC2)n1-c1ccc(F)cc1,585,5.8% (inactive),26.9% (inactive),89.6%,55.7% (active),96.2%,-0.527 (inactive),-3.5e-05 (inactive),0.00693 (inactive),12.2% (inactive),28.3% (inactive)
Cc1nnc(NCCc2ccccc2)n(N)c1=O,806,-5.5% (inactive),-21.2% (inactive),106%,-35% (inactive),121%,-0.514 (inactive),4.9e-06 (inactive),0.00506 (inactive),2.54% (inactive),5.29% (inactive)
Cc1ccc(Cn2nnc(C(=O)Nc3cccc(C)c3C)c2N)cc1,457,9.4% (inactive),1.7% (inactive),95.1%,,150%,-0.565 (inactive),2.2e-07 (inactive),0.00621 (inactive),6.59% (inactive),9.57% (inactive)
CCOC(=O)CSc1ncnc2c1cnn2-c1ccc(C)cc1,296,2.4% (inactive),-24.2% (inactive),108%,-3.4% (inactive),129%,-0.581 (inactive),-2e-05 (inactive),0.00447 (inactive),22.8% (inactive),21.8% (inactive)
